# Reference: PubChem BioAssay (EPA / NIEHS)
# Inconclusive results are not listed. Some structures have more than one record in an assay (separate samples or runs), and their calls can disagree. Activity calls are given as the source filed them. Rule for the calls, unless noted: active = hit-call score of the fitted dose curve at least 0.9, where 1 is the maximum; inconclusive = response in the unintended direction; inactive = score below 0.9.
# Test system: SRD5A2 (gene 6716)
# Experiment: CCTE_Deisenroth_5AR_NBTE_ratio: CCTE's 5alpha-reductase NanoBRET Target Engagement Assay - Ratio, Deisenroth Lab (AID 2284322; active = hit-call score of the fitted dose curve at least 0.9, where 1 is the maximum; inactive = score below 0.9)
# Details: actives raise or lower the signal
# In short: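 HEK293T transiently expressing SRD5A2-NanoLuc; cells exposed to chemical (8-point, 10 nM - 29.9 uM) for 5 h total, testosterone tracer added for final 2 h. NanoBRET acceptor/donor ratio (650/460 nm), bidirectional fit vs DMSO.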
Structure (SMILES),outcome,AC50
O=C1c2ccccc2C(=O)N1SC(Cl)(Cl)Cl,inactive,–
CCC(C)(NC(=O)c1cc(Cl)c(C)c(Cl)c1)C(=O)CCl (stereo unspecified),inactive,–
CCCN(CCC)c1c([N+](=O)[O-])cc(C(F)(F)F)cc1[N+](=O)[O-],inactive,–
O=S1OCC2C(CO1)C1(Cl)C(Cl)=C(Cl)C2(Cl)C1(Cl)Cl (stereo unspecified),inactive,–
CCCN(CCOc1c(Cl)cc(Cl)cc1Cl)C(=O)n1ccnc1,inactive,–
ClC1C(Cl)C(Cl)C(Cl)C(Cl)C1Cl (stereo unspecified),inactive,–
CCC(C)Nc1c([N+](=O)[O-])cc(C(C)(C)C)cc1[N+](=O)[O-] (stereo unspecified),inactive,–
O=[N+]([O-])/N=C1\NCCN1Cc1ccc(Cl)nc1,inactive,–
CC1(c2ccc(Oc3ccccc3)cc2)OC(=O)N(Nc2ccccc2)C1=O (stereo unspecified),–,9.91 µM (active)

# Test system: not listed separately
# Experiment: TAMU_PeakParms_SingleDonor1434_Asystole: Texas A&M University (TAMU) 1.5-hr Human Induced Pluripotent Stem Cell (iPSC)-derived Cardiomyocytes Calcium (Ca+2) Flux Assay for Cardiotoxicity: Asystole (quiescence of beating) (AID 2284328)
# Details: not given
# In short: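 Human iPSC-derived cardiomyocytes (donor 1434) were exposed to 0.2, 1, 10 and 100 uM compound in 0.5% DMSO for 90 min at 37C. Ca2+-dye fluorescence gave average peak frequency; POD is EC95, a 95% beat-rate drop versus DMSO.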
row,Structure (SMILES),outcome
1,O=S1OCC2C(CO1)C1(Cl)C(Cl)=C(Cl)C2(Cl)C1(Cl)Cl (stereo unspecified),inactive
2,ClC1C(Cl)C(Cl)C(Cl)C(Cl)C1Cl (stereo unspecified),inactive
3,CCOCN(C(=O)CCl)c1c(C)cccc1CC,inactive
4,CN1CSC(=S)N(C)C1,inactive

# Test system: not listed separately
# Experiment: CCTE_Mundy_HCI_iCellGluta_NOG_NeuronCount: CCTE's Neurite Outgrowth Assay in iCellGluta cells for Neuron Count, Mundy Lab (AID 2284340);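 note: cells fixed about 48 h after compound addition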
# Details: not given
# In short: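 Neuron count read by automated high-content imaging of Hoechst 33342 and betaIII-tubulin/Alexa Fluor-488 labelling in human iPSC glutamatergic neurons. Activity fitted relative to DMSO.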
Structure (SMILES),outcome,AC50
CCC(C)(C)C(=O)OC1=C(c2ccc(Cl)cc2Cl)C(=O)OC12CCCCC2,inactive,–
O=S(=O)(O)C(F)(F)C(F)(F)C(F)(F)C(F)(F)C(F)(F)C(F)(F)C(F)(F)C(F)(F)F,inactive,–
O=C(O)C(F)(F)C(F)(F)C(F)(F)C(F)(F)C(F)(F)C(F)(F)C(F)(F)F,inactive,–
COP(=S)(OC)Oc1ccc([N+](=O)[O-])cc1,inactive,–
O=S1OCC2C(CO1)C1(Cl)C(Cl)=C(Cl)C2(Cl)C1(Cl)Cl (stereo unspecified),–,13.8 µM (active)
CC[C@H](C)[C@H]1O[C@]2(C=C[C@@H]1C)C[C@@H]1C[C@@H](C/C=C(\C)[C@@H](O[C@H]3C[C@H](OC)[C@@H](O[C@H]4C[C@H](OC)[C@@H](O)[C@H](C)O4)[C@H](C)O3)[C@@H](C)/C=C/C=C3\CO[C@@H]4[C@H](O)C(C)=C[C@@H](C(=O)O1)[C@]34O)O2 (tested in a mixture with another compound),–,3.77 µM (active)
CC(C)N(C(=O)COc1nnc(C(F)(F)F)s1)c1ccc(F)cc1,inactive,–
COP(=O)(OC)OC=C(Cl)Cl,inactive,–
O=[N+]([O-])/N=C1\NCCN1Cc1ccc(Cl)nc1,inactive,–
CNC(=O)CSP(=S)(OC)OC,inactive,–
CC1(C)C(C=C(Cl)Cl)C1C(=O)OC(C#N)c1ccc(F)c(Oc2ccccc2)c1 (stereo unspecified),inactive,49.9 µM (active)
CC1(c2ccc(Oc3ccccc3)cc2)OC(=O)N(Nc2ccccc2)C1=O (stereo unspecified),–,50 µM (active)
